Hits are enriched below; roughly 8% of the tested compounds scored in any of these assays.
HT1080 IDH1KD tx: HT-1080 IDH1 knockdown cell toxicity (counter line). Potency, µM (series often up to 46.1 µM), for the others: at the highest dose activity, negative = toxicity, most hits filed as cytotoxic. AID 686971. HT-1080 IDH1 knockdown viability, ATP luminescence, 48 h. 2% of 360,000 active;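 also: 0% = DMSO wells and -100% = cell-free medium wells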
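CellTiter-Glo luminescence after 48 h compound exposure at 37 degrees C of IDH1-knockdown HT-1080 cells in 5% FBS RPMI. %Activity scaled between DMSO wells and cell-free media wells, with curves fitted and assigned curve classes.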
KB-3-1 cytotox: KB-3-1 parental cell cytotoxicity; KB-3-1 viability, CellTiter-Glo ATP luminescence, 72 h; Potency, µM (series often up to 46.1 µM), usual class: cytotoxic; 1.4% of 400,000 active; also: % is scaled to controls: 0 for no effect and ±100 for the full control effect; nearly all actives have a fitted effect of over 60% in size
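Cytotoxicity measured as CellTiter-Glo luminescence after 72 h at 37 C. Compound titrations were pinned onto drug-naive KB-3-1 parental adenocarcinoma cells grown in DMEM with 10% FBS, and normalized data fitted to concentration-response curves.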
MCF10A rereplic: inducers of DNA re-replication in MCF 10A breast cells; MCF 10A DNA re-replication, Hoechst nuclear intensity, 48 h; Potency, µM (highest dose often 46.1 µM), for the others: at the highest dose activity, positive = re-replication, hits mostly activators; 2.9% of 350,000 active; also: % of control where 0% means no effect; nearly all actives have a fitted effect of over 50% in size
KB-V1 MDR tox: kills drug-selected multidrug resistant KB-V1 cells | KB-V1 MDR cells viability, CellTiter-Glo, 72 h | Potency, µM (doses to about 46.1 µM), usual class: cytotoxic | 3.4% of 400,000 active | AID 1347076; also: % is scaled to controls: 0 for no effect and ±100 for the full control effect; nearly all actives have a fitted effect of over 60% in size
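Compound-treated KB-V1 multidrug-resistant cells, 72 h, 37 degrees C; viability by CellTiter-Glo. Fitted qHTS curves give the values.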
HT1080-NT tox: kills 2HG-producing HT-1080-NT fibrosarcoma cells; HT-1080-NT fibrosarcoma viability, CellTiter-Glo ATP luminescence, 48 h; Potency, µM (top dose mostly 46.1 µM), without a hit: top-dose activity, negative = less viability, most hits filed as cytotoxic; 1.6% of 360,000 active;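 also: NT is the 2HG producing partner of a matched IDH1 knockdown line; 0% = DMSO-treated cells and -100% = media-only wells without cells; nearly all actives have a fitted effect of over 55% in size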
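750 cells/well, RPMI + 5% FBS; 2 h settle, compound pin-transfer, 48 h at 37 degrees C. CellTiter-Glo 10 min RT, luminescence. Normalized to DMSO and media-only wells.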
SW480 rerep: inducers of DNA re-replication in SW480 colon cancer cells; AID 624297; SW480 DNA re-replication, Hoechst DNA content imaging, 48 h; Potency, µM (top dose mostly 46.1 µM), without a hit: top-dose re-replication activation, hits mostly activators; 1.8% of 340,000 active; also: % of control where 0% means no effect; nearly all actives have a fitted effect of over 55% in size
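SW480 cells exposed to compounds for 48 hr at 37 C, 5% CO2, then Hoechst-stained 40 min. Nuclear DNA content imaged by fluorescence scanning (405 nm excitation, 500-530 nm emission); re-replication scored as increased high-intensity nuclei.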
The depositor's hits bear a star; i = inactive; ? = inconclusive; . = not tested or not shown; ! = not active in a repeat; [ ] = remark or other dose. Calls follow the shape of the dose curve; as a rule, active = well fitted curve in the direction sought with a large enough effect; inconclusive = small, poorly fitted or top-dose-only effect, or another doubt; inactive = no such curve, though single readings can be large; an effect the other way counts as inactive or inconclusive. Potency is read from the fitted curve at half-maximal effect.

SMILES	HT1080 IDH1KD tx	KB-3-1 cytotox	MCF10A rereplic	KB-V1 MDR tox	HT1080-NT tox	SW480 rerep
CCc1ccc(NC(=O)C(CC)Sc2nc3cc4c(cc3c(=O)n2Cc2ccco2)OCO4)cc1 (centres undefined)	-19.8%	?	18.4µM*	?	-21.7%	?
O=C(Nc1ccc2c(c1)OCCO2)C1CCN(C(=O)c2ccccc2)CC1	0.0%	i	-2.0%	i	-0.1%	-18.5%
COc1ccc(-c2coc3cc4oc(=O)c5ccccc5c4cc23)cc1F	?	?	?	?	?	2.51µM*
C/C(=N\NC(=O)CCc1ccccc1)C1C(=O)c2ccccc2C1=O	?	?	17.7%	9.2µM*	?	?
Cc1c(NC(=O)CN2C(=O)NC(C)(c3ccc4c(c3)OCCO4)C2=O)c(=O)n(-c2ccccc2)n1C (centres undefined)	12.6%	i	-5.4%	i	19.9%	.
c1ccc(CSc2nnc(-c3cccs3)n2Cc2ccco2)cc1	-6.3%	?	13.6%	?	-0.1%	-5.7%
COc1ccc(C2CN=NC23CCCc2ccccc2C3=O)cc1 (centres undefined)	?	?	18.4µM*	?	?	18.4µM*
CCn1c(=N)c(C(=O)NCC2CCCO2)cc2c(=O)n3cc(C)ccc3nc21 (centres undefined)	.	i	.	i	.	.
CCc1nnc(NC(=O)CSc2nnc(C3CCCCC3)n2-c2cccc(Cl)c2)s1	3.8%	i	21.2%	4.11µM*	2.6%	-10.1%
CCCNC(=O)C1(C)CCCN(Cc2cc3ccccc3o2)C1 (centres undefined)	-2.5%	i	.	i	3.4%	.
CCC(=O)N1CCN(c2c(Cl)cccc2[N+](=O)[O-])CC1	0.4%	?	-10.3%	?	2.0%	-2.3%
C=CCN1C(=O)NC(c2ccccc2)(C(F)(F)F)S/C1=C(\C#N)c1nnc(N2CCOCC2)n1-c1ccccc1 (centres undefined)	-6.1%	i	20.6µM*	?	-7.9%	-15.5%
Cn1c(-c2ccccc2)cnc1NCc1ccc(F)cc1	3.1%	i	1.7%	i	3.2%	-2.5%
CSc1ccc(CCNC(=O)c2cnc3c(C)cccn3c2=O)cc1	.	i	.	i	.	.
CSc1ccccc1C(=O)Nc1nc2ccccc2[nH]1	22.9%	i	-0.2%	i	1.6%	0.8%
COc1ccc(CNC(=O)c2cccc3c(-c4cnn(C)c4)coc23)cc1OC	?	i	.	i	23.1µM*	.
Cc1cccc(N2C(=O)CSC23C(=O)N(Cc2cccc(F)c2)c2ccccc23)c1 (centres undefined)	.	?	.	14.6µM*	.	.
COc1cccc(/C=N/Nc2nc(Nc3ccc([N+](=O)[O-])cc3)nc(N3CCCC3)n2)c1O	3.26µM*	16.4µM*	5.8%	?	9.2µM*	5.8µM*
CC(=O)c1ccc(-n2cc(-c3ccc(C(C)(C)C)cc3)[n+]3c2SCCC3)cc1	?	?	-47.8%	i	?	-12.4%
CC(C)Cn1c(SC(C)C(=O)Nc2ccc3c(c2)OCCO3)nc2ccccc2c1=O (centres undefined)	-26.0%	i	4.9%	20.6µM*	-23.6%	7.1%
CCN(CC)S(=O)(=O)c1cccc(C(=O)N/N=C(\C)c2ccc(O)cc2O)c1	1.46µM*	i	3.66µM*	?	?	1.84µM*
N#Cc1nc(-c2ccc(Cl)cc2)oc1NCCc1ccccn1	-5.7%	i	-5.4%	i	-0.8%	1.1%
C(=N\Nc1ncnc2sc3c(c12)CCC3)/c1ccncc1	?	?	22.4%	18.4µM*	?	?
Cc1c(C(=O)Nc2nonc2-c2ccc(F)cc2)oc2ccc(F)cc12	20.6µM*	18.4µM*	-0.7%	?	?	5.2%
CC(C)(C)C(=O)Nc1sc(-c2ccccc2)cc1C(=O)O	?	6.51µM*	-0.3%	?	?	-2.0%
SMILES	HT1080 IDH1KD tx	KB-3-1 cytotox	MCF10A rereplic	KB-V1 MDR tox	HT1080-NT tox	SW480 rerep
Cc1ccc(OCC(=O)Nc2ccc(O)c(-c3nc4cc(C)c(C)cc4o3)c2)cc1	.	?	.	i	.	.
CC(O)(c1cccnc1)c1nc(-c2ccc3ccccc3c2)cs1 (centres undefined)	?	?	.	6.51µM*	?	.
Cc1cc(C(=O)OCC(=O)NC2CCS(=O)(=O)C2)c(C)n1-c1ccccc1 (centres undefined)	-4.3%	?	-3.5%	16.4µM*	-5.7%	2.2%
Cc1cccc(/C=N/NC(=O)Cc2ccc(Cl)cc2)c1O	?	?	8.7%	i	-27.3%	?
N=c1c(C(=O)NC2CCCCC2)cc2c(=O)n3ccccc3nc2n1CC1CCCO1 (centres undefined)	3.6%	i	?	i	10.0%	18.4µM*
COc1ccc(-c2ncccc2O)cc1	10.7%	i	-2.1%	i	14.4%	2.1%
COc1ccc(Cl)cc1NC(=O)CN(C)CC(=O)Nc1ccccc1N1CCOCC1	1.16µM*	i	?	?	1.46µM*	5.17µM*
Cc1ccc(/C=C/C(=O)OC(C)C(=O)Nc2ccc(Cl)cn2)o1 (centres undefined)	1.8%	i	?	i	16.7%	-2.5%
O=C(O)C1CCN(C(=O)Cc2ccccc2)CC1	4.2%	i	0.0%	i	7.1%	-12.3%
CCn1c(Cn2nnc(-c3ccccc3)n2)nnc1SCc1ccc(Cl)c(Cl)c1	?	?	?	23.1µM*	?	20.8%
NCCN(Cc1ccc(Cl)c(Cl)c1)c1ccc(Br)cn1	10µM*	.	.	.	11.2µM*	.
N=c1n(CCN2CCCCC2)c2ccccc2n1CC(O)c1ccc(Cl)c(Cl)c1 (centres undefined)	12.6µM*	?	?	20.6µM*	11.2µM*	-2.3%
Cc1cccc(NC(=O)CCNS(=O)(=O)c2cccc3nonc23)c1C	8.1%	i	1.2%	i	0.1%	-3.5%

Assay outcomes (PubChem BioAssay)
